The record followed here is article PMC4336329 (PLoS ONE, 2015).

Hit rate of the full screen: of about 310,000 compounds, about 14,000 (4.5%) showed an effect of 50% or more. The effect is printed as a negative number. The entries come from a sample that favours strong results as a whole.
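Further: peak tail current of the secondary pulse compared with the same well before compound.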

The experiment deals with human ether-à-go-go-related gene (hERG) potassium channel (human, UniProt Q12809). Kind of experiment: primary screen, population patch clamp on CHO cells stably expressing hERG; higher = less effect of the substance.
Chain of human ether-à-go-go-related gene (hERG) potassium channel (Q12809 whole entry, looked up): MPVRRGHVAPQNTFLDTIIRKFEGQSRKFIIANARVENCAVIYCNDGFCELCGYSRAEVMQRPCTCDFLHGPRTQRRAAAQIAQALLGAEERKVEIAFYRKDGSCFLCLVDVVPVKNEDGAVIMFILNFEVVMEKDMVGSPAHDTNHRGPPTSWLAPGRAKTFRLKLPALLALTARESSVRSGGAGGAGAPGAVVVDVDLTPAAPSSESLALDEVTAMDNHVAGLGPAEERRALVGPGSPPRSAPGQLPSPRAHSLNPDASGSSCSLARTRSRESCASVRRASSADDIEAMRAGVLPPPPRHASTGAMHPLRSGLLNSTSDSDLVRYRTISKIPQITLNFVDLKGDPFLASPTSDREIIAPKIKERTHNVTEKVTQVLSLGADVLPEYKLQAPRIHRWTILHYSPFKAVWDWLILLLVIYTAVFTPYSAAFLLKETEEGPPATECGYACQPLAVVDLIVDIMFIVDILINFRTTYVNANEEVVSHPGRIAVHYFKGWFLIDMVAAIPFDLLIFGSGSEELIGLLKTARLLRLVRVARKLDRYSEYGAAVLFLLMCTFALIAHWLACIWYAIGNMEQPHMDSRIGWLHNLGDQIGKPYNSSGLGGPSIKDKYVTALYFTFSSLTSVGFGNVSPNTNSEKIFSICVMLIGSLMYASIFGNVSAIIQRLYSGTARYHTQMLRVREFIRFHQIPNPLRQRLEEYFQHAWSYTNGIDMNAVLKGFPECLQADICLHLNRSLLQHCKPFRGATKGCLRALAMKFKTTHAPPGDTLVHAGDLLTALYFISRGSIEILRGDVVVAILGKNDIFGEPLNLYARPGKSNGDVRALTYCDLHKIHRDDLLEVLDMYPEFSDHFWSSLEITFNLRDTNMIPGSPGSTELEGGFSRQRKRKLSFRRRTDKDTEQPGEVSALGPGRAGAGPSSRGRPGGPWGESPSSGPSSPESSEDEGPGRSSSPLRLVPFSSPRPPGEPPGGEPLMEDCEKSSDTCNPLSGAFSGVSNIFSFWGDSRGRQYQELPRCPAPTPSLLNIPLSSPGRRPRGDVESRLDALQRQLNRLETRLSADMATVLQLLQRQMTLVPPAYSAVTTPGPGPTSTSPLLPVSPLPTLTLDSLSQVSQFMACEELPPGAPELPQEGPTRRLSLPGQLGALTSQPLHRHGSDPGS
With `O=C(c1ccncc1)N1CCN(C(=O)c2ccncc2)CC1`, the “hERG current change (%, negative = inhibition) at 10uM” value turned out to be 12%.
In the case of `C[C@H](NC(=O)c1nc[nH]c1C(=O)N1CCN(C(=O)OC(C)(C)C)CC1)c1ccccc1` it was 12.4%; in that of `CCOC(=O)N1CCN(C(=O)c2ccc3c(c2)NC(=O)C(N2CCOCC2)S3)CC1` (centres unmarked), -4.6%.
On to `O=C(NC(=S)Nc1ccc2[nH]c(=O)[nH]c2c1)c1ccccc1[N+](=O)[O-]`, for which the “hERG current change (%, negative = inhibition) at 10uM” value is reported as -8.83%.
As to `CCO[C@H]1OC(C(=O)NCc2ccccc2)=C[C@@H](c2cn(C(C)=O)c3ccccc23)[C@@H]1CCCO`, the “hERG current change (%, negative = inhibition) at 10uM” value is -64.3%.
On to `O=[N+]([O-])c1ccc(N2CCN(c3ccc(F)cc3)CC2)cc1`, for which the “hERG current change (%, negative = inhibition) at 10uM” value is -17.9%.
In the case of `CCNC(=O)N1CCN(C(=O)NCC)CC1` it was 15.7%; in that of `COc1ccc(C(=O)NCCCn2ccnc2)cc1[N+](=O)[O-]`, -8.22%; in that of `COc1ccc(C2=NOC(C(=O)N3CCOCC3)C2)cc1OC` (centres unmarked), 11.6%.
For `O=C(CN1C(=O)NC2(CCCCC2)C1=O)N1CCN(S(=O)(=O)c2ccc(F)cc2)CC1`, the “hERG current change (%, negative = inhibition) at 10uM” value is 4.02%.
Consider `Cc1ccc(C(=O)N/C(=C\c2cn(C)c3ccccc23)C(=O)NCCCn2ccnc2)cc1`, for which the “hERG current change (%, negative = inhibition) at 10uM” value is on record as -7.74%.
Consider `CCCc1cc(-c2ccc3c(c2)COc2c4ccccc4nn2-3)on1`, for which the “hERG current change (%, negative = inhibition) at 10uM” value turned out to be -21.4%.
In the case of `CC(=O)NC(Cc1cc(C)ccc1C)C(=O)N1CCN(C(=O)c2ccc([N+](=O)[O-])cc2)CC1` (centres unmarked) it was -30.2%.
`COc1cc2c(cc1OC)C(C)N(S(=O)(=O)c1cccs1)CC2` (centres unmarked): the “hERG current change (%, negative = inhibition) at 10uM” value is on record as -12.9%.
On to `CN1CCN(c2ccccc2NC(=O)c2cccc(OCc3ccccc3)c2)CC1`, for which the “hERG current change (%, negative = inhibition) at 10uM” value is -78.9%.
For the molecule `COc1ccc(C2CC(=O)C=C(NCc3ccc4c(c3)OCO4)C2)cc1` (centres unmarked), the “hERG current change (%, negative = inhibition) at 10uM” value is -73.1%.
In the case of `CC(=O)Nc1ccc(C(=O)OC2CCOC2=O)cc1` (centres unmarked) it was 12.5%; in that of `CCc1cccc(C)c1NS(=O)(=O)c1cc(Br)cnc1N`, 8.34%.
In the case of `COCCNc1nnc(SCC(=O)Nc2nnc(-c3ccccc3)o2)s1` it was 21.8%; in that of `Cc1nc(Cc2nnc(SCC(=O)Nc3c(C)cccc3C)o2)cs1`, 15.1%.
As for `CCN1CCN(C(=O)c2ccccc2N(Cc2ccccc2)S(=O)(=O)c2ccc(C)cc2)CC1`, the “hERG current change (%, negative = inhibition) at 10uM” value is -53.2%.
For `O=C(NC1CCCCC1)N1CCC(n2c(=O)[nH]c3ccccc32)CC1`, the “hERG current change (%, negative = inhibition) at 10uM” value is 2.34%.
With `O=C(Cc1ccccc1)NCCSCc1ccc(Cl)cc1`, the “hERG current change (%, negative = inhibition) at 10uM” value is -9.5%.
In the case of `COc1ccc(CN(CCc2ccccc2)Cc2ccccc2)cc1OC.O=C(O)C(=O)O` it was -9.99%.
In the case of `CCOc1ccccc1C(c1c(O)nc(SC)[nH]c1=O)c1c(O)nc(SC)[nH]c1=O` it was 5.67%; in that of `Cc1ccc(S(=O)(=O)/N=C(/c2ccccc2)N(C)C)c(C)c1`, 12.7%; in that of `O=C(CN1CCCCC1)N/N=C/c1ccccc1OCc1ccccc1`, -30.2%.
Turning to `CCCN1CCC(=O)N([C@H](CO)CC(C)C)CC1`, the “hERG current change (%, negative = inhibition) at 10uM” value is on record as 20%.
For the molecule `Clc1cccc(Cl)c1OCCCCN1CCCCC1.O=C(O)C(=O)O`, the “hERG current change (%, negative = inhibition) at 10uM” value was -40.8%.
As to `O=C(NCc1cccnc1)/C(=C/c1ccco1)NC(=O)c1ccccc1`, the “hERG current change (%, negative = inhibition) at 10uM” value is -58.6%.
In the case of `CCOc1ccc(NC(=O)CN(C)C(=O)c2ccc(N3CCCCCC3)c([N+](=O)[O-])c2)cc1OCC` it was 3.4%; in that of `CCOC(=O)c1cc2c(=O)n3ccccc3nc2n(C(C)C)c1=NC(=O)c1c(-c2ccccc2Cl)noc1C`, 24.3%.
Take `COc1ccc(N2CCN(CCCNC(=O)C(=O)c3c(C)n(C)c4ccccc34)CC2)cc1`: the “hERG current change (%, negative = inhibition) at 10uM” value is on record as -64.1%.
In the case of `CN1CCN(c2cc(-c3ccccc3)nc3cc(-c4ccc(F)cc4)nn23)CC1`, the “hERG current change (%, negative = inhibition) at 10uM” value is given as -14.5%.
Turning to `Cc1ccc(N2CCN(C(=O)Nc3cccc([N+](=O)[O-])c3)CC2C)cc1` (centres unmarked), the “hERG current change (%, negative = inhibition) at 10uM” value is on record as -78.3%.
Regarding `COc1ccc(/C=N/Nc2nncc3ccccc23)c(OC)c1`, the “hERG current change (%, negative = inhibition) at 10uM” value is reported as 10.7%.
In the case of `O=C(COc1c(Br)cc(Br)cc1Br)N/N=C/c1ccco1`, the “hERG current change (%, negative = inhibition) at 10uM” value is on record as 14.2%.
In the case of `CCC(C(=O)OCCN(CC)CC)c1ccccc1.O=C(O)CC(O)(CC(=O)O)C(=O)O` (centres unmarked) it was 4.45%; in that of `O=C(Nc1ccn(-c2ccccc2)n1)c1ccc(Cl)cc1`, -8.56%.
As for `CCOC(=O)CSc1nc2cc3c(cc2cc1C#N)OCCO3`, the “hERG current change (%, negative = inhibition) at 10uM” value turned out to be 19%.
Turning to `CCN1CCN(C(=O)CCc2nnc3ccc(N4CCN(c5cccc(OC)c5)CC4)nn23)CC1`, the “hERG current change (%, negative = inhibition) at 10uM” value was -5.55%.
In the case of `COc1ccccc1-n1c(SCC(=O)NC2CCS(=O)(=O)C2)nc2cc([N+](=O)[O-])ccc21` (centres unmarked) it was -16.2%; in that of `C=CCN(CC=C)C(=O)C(=O)c1ccn(-c2c(C)csc2C(=O)OC)c1`, -70.3%; in that of `O=C(CCCNS(=O)(=O)c1cccs1)N1CCN(c2ccc(F)cc2)CC1`, -43.2%.
On to `Cn1c(CO)cnc1SCc1ccc(F)cc1`, for which the “hERG current change (%, negative = inhibition) at 10uM” value is given as 18.2%.
On to `Cc1ccc(S(=O)(=O)N(C)C)cc1NC(=O)c1ccc(-n2cncn2)c([N+](=O)[O-])c1`, for which the “hERG current change (%, negative = inhibition) at 10uM” value is given as -38.8%.
With `Cc1cc(NC(=O)CSc2nc3ccsc3c(=O)n2NC(=O)c2ccccc2)no1`, the “hERG current change (%, negative = inhibition) at 10uM” value was -1.69%.
For `CN(C)CCNC(C(=O)Nc1cc(Cl)cc(Cl)c1)c1ccccc1` (centres unmarked), the “hERG current change (%, negative = inhibition) at 10uM” value was found to be -45.6%.
`NC(=O)c1ccsc1NC(=O)CCS(=O)(=O)c1ccc(F)cc1`: the “hERG current change (%, negative = inhibition) at 10uM” value is reported as -2.69%.
`COc1ccc(C(=O)NCC(C)NC(=O)c2ccc(OC)c(OC)c2)cc1OC` (centres unmarked): the “hERG current change (%, negative = inhibition) at 10uM” value is listed as 13.8%.
As for `O=C(CSc1nc2ccccc2[nH]1)N1CCN(c2ccc(F)cc2)CC1`, the “hERG current change (%, negative = inhibition) at 10uM” value is given as -55.6%.
For the molecule `O=C(N/C(=C/c1cccc([N+](=O)[O-])c1)C(=O)N1CCCCC1)c1cccs1`, the “hERG current change (%, negative = inhibition) at 10uM” value is -7.23%.
In the case of `CC1=C(C(=O)OCc2ccccc2)C(c2ccccc2Cl)NC(=O)N1CCCCCC(=O)O` (centres unmarked) it was -12.4%; in that of `COC(=O)c1ccc(NC(=O)c2ccc3nc(C)sc3c2)cc1`, 15.8%; in that of `COC(=O)C1C(O)=C(C(C)=N)C(=O)CC1(C)C` (centres unmarked), 22.9%.
As to `COc1ccc2[nH]c(=O)c(CN(CC3CCCO3)C(=S)Nc3cccc(C)c3)cc2c1` (centres unmarked), the “hERG current change (%, negative = inhibition) at 10uM” value worked out at 16.3%.
`O=C(/C=C/c1ccc(Cl)cc1)Nc1ccccc1N1CCOCC1`: the “hERG current change (%, negative = inhibition) at 10uM” value was 2.84%.
In the case of `O=C(Nc1nc(-c2ccc(F)cc2)cs1)C1CCN(C(=O)c2ccc(F)cc2)CC1`, the “hERG current change (%, negative = inhibition) at 10uM” value is given as -54.7%.
Turning to `Cc1cc(C)c2nc(N(CCN(C)C)C(=O)c3ccc(S(=O)(=O)N(C)CC4CCCO4)cc3)sc2c1.Cl` (centres unmarked), the “hERG current change (%, negative = inhibition) at 10uM” value is reported as -43.6%.
Take `CCCCCCn1c(SCCC)nc2c1c(=O)[nH]c(=O)n2C`: the “hERG current change (%, negative = inhibition) at 10uM” value is -9.85%.
With `CCOC(=O)N1CCN(C(=O)COc2ccc3oc4c(c3c2)CCCC4)CC1`, the “hERG current change (%, negative = inhibition) at 10uM” value is listed as -50.6%.
For `CC1(C)C(C#N)=C(N)Oc2c1c(=O)oc1ccccc21`, the “hERG current change (%, negative = inhibition) at 10uM” value is recorded as 0.829%.
As to `CN(C)S(=O)(=O)N1CCC(CO)(Cc2cccc(C(F)(F)F)c2)CC1`, the “hERG current change (%, negative = inhibition) at 10uM” value was -4.25%.
Consider `Cc1ccc(/C=C/C(=O)Nc2ccc([N+](=O)[O-])cc2)o1`, for which the “hERG current change (%, negative = inhibition) at 10uM” value is -1.05%.
Take `CCOc1ccc(/C=N/NC(=O)c2ccc(F)cc2)cc1CN1CC2CC(C1)c1cccc(=O)n1C2` (centres unmarked): the “hERG current change (%, negative = inhibition) at 10uM” value was -53.3%.
On to `CSc1nncc(/C(C)=N\Nc2ccccc2)n1`, for which the “hERG current change (%, negative = inhibition) at 10uM” value is given as 9.18%.
As for `CCOC(=O)c1cnc2ccc(Br)cc2c1NCCO`, the “hERG current change (%, negative = inhibition) at 10uM” value is reported as -9.88%.
As for `CCN(CC)CCCC(C)NC(=O)c1ccc(C(F)(F)F)cc1.Cl` (centres unmarked), the “hERG current change (%, negative = inhibition) at 10uM” value is recorded as -7.01%.
In the case of `CCC(C)NC(=O)CCn1ccc2cc(S(=O)(=O)N3CCCC3)ccc21` (centres unmarked) it was 12.3%.
With `Cc1ccc(OCC(=O)N/N=C/c2cn(C)c3ccccc23)cc1`, the “hERG current change (%, negative = inhibition) at 10uM” value is recorded as 10.2%.
`CSCC(C)N1CCC(N2CCC(C(=O)NCc3ccccn3)CC2)CC1` (centres unmarked): the “hERG current change (%, negative = inhibition) at 10uM” value is recorded as -9.59%.
In the case of `Cc1cc(SCC(=O)Nc2c(C)n(C)n(-c3ccccc3)c2=O)nc2ccccc12` it was -38.7%; in that of `Cc1ccsc1/C=N/NC(=O)CN1CCN(Cc2ccccc2)CC1`, -8.1%.
In the case of `O=C(N/N=C/c1cn(-c2cccs2)nc1-c1ccccc1)c1ccc(O)cc1` it was 13.8%; in that of `COc1ccccc1OCCOCCOc1c(C)cc(C)cc1Br`, 8.26%; in that of `O=C(CSc1nnc(Nc2ccccc2F)s1)Nc1cccc(S(=O)(=O)N2CCCCC2)c1`, -6.58%.
In the case of `CCOC(=O)C(NCCCCl)c1ccccc1` (centres unmarked), the “hERG current change (%, negative = inhibition) at 10uM” value amounted to 2.53%.
In the case of `OC(CNCCc1ccc(C(F)(F)F)cc1)COc1cccc2ccccc12` (centres unmarked) it was -36.5%.
Take `O=C(CCOc1ccccc1)OCC(=O)c1cc2ccccc2o1`: the “hERG current change (%, negative = inhibition) at 10uM” value turned out to be -10.3%.
Consider `O=C(CCN1C(=O)S/C(=C\c2ccccc2)C1=O)NCCCn1ccnc1`, for which the “hERG current change (%, negative = inhibition) at 10uM” value is -38.4%.
As for `CCCC1(c2ccccc2)NC(=O)N(CC(=O)Nc2cc(C)on2)C1=O` (centres unmarked), the “hERG current change (%, negative = inhibition) at 10uM” value came to 23.6%.
Turning to `O=C(N/C(=C\c1ccc(Br)cc1)C(=O)N1CCOCC1)c1ccc([N+](=O)[O-])cc1`, the “hERG current change (%, negative = inhibition) at 10uM” value is listed as -75.5%.
In the case of `Cl.c1ccc(Nc2nc(NCc3ccco3)c3ccccc3n2)cc1`, the “hERG current change (%, negative = inhibition) at 10uM” value was -71%.
In the case of `CC1(C)Cc2cccc(OCC(=O)N3CCN(S(=O)(=O)c4ccccc4F)CC3)c2O1`, the “hERG current change (%, negative = inhibition) at 10uM” value is given as -14.6%.
For `CC1SC(c2ccccc2)N(CC(O)c2ccc([N+](=O)[O-])cc2)C1=O` (centres unmarked), the “hERG current change (%, negative = inhibition) at 10uM” value is on record as -80.6%.
On to `CC(C)Oc1ccc(CN2CCCC(CO)(Cc3ccc(F)cc3)C2)cc1` (centres unmarked), for which the “hERG current change (%, negative = inhibition) at 10uM” value is recorded as -58.7%.
